Positions count from the first letter of the chain named. Whole data set: some 24,000 sequences, median “enrichment r” near 0.99, cut for the highest 2% near 3.7. This excerpt belongs to a sample that is enriched for the highest values.
T1: UNK ZnF1-3 (human, UniProt Q9C0B0 31-174)
T1 sequence: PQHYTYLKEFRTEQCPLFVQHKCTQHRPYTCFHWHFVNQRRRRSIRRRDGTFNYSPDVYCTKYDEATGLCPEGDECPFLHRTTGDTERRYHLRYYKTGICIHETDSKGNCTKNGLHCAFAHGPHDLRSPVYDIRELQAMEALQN

B1: chr2:91446484:91446485:+_ENSMUSG00000040549_ENSMUST00000099716|mus_hu|motif|central (ssRNA)
RNA: GGGAGUUCUACAGUCCGACGAUCCAAUUUCUCAUCUGCCAUGUGUGUGUUGUAGAUGAGUCUUAGCUGCAUAAAAGUGGCGGUCAGAAACUGAUCAAUAUGGCCGGACAUGGCUUCAGCUUUGUCUUCCUGUCUCAGGACCUCCAACAGAGGAUUGAGCAUCA
B2: 89236039_89237110_928_3pUTR_ENSG00000065243_ENST00000370521|human|control|control (ssRNA)
RNA: GGGAGUUCUACAGUCCGACGAUCGGUUUUGCAUUAUCAAAAGCCAAUUCAUUAGUCUGGACUGCCUGAAGAAUCUGCAUUCGUAUGACUUCUAUUUUUGUCUUGCUGUCCUGGAGCAGUUGCUGAGCUGUACCAUGGAGUUUCCAACAGAGGAUUGAGCAUCA
B3: chr17:56552419:56552420:-_ENSMUSG00000013236_ENSMUST00000086828|mus_mus|mus_mus_mus_hu_False|98_98 (ssRNA)
RNA: GGGAGUUCUACAGUCCGACGAUCAAAAAAUACACUAUAAAAAAAAAAUGAAAUGUCACGGGAUACAGUUACACUGAGAGUUUUAAAAGAAAGCUGGAUUCUGGUCCCAGCCCAGUGUCCCCAGGCUGCAGAGCGGGGAGGAGCCAACAGAGGAUUGAGCAUCA
B4: chr17:56552419:56552420:-_ENSMUSG00000013236_ENSMUST00000086828|mus_hu|FALSE|FALSE (ssRNA)
RNA: B3 RNA with A38U, A39U
B5: chr5:145543945:145543946:-_ENSG00000133706_ENST00000545646|hu_hu|hu_hu_hu_mus_True|1_8 (ssRNA)
RNA: GGGAGUUCUACAGUCCGACGAUCCUGAACGGCCAGUGGUGGGAAAUAAUCAAGCCAGUGCUCUGCUUCAGAAAACUUCACUAUGUCGUCAUCAGAGAGCCCAAGGGAUUUCAUAAUGUCCCACUGGUAUUUAGAAGAUCCAGCCAACAGAGGAUUGAGCAUCA
B6: chr17:56552419:56552420:-_ENSMUSG00000013236_ENSMUST00000086828|mus_mus|mus_mus_mus_hu_False|8_98 (ssRNA)
RNA: B3 RNA with C128A, A129G, G130U, A131G, G132C, C133G, G135A, G136A
B7: chr17:56552419:56552420:-_ENSMUSG00000013236_ENSMUST00000086828|mus_mus|mus_mus_mus_hu_False|8_48 (ssRNA)
RNA: GGGAGUUCUACAGUCCGACGAUCAAAAAAUACACUAUUUAAAAAAAAUGAAAUGUCACGGGAUACAGUUACACUGAGAGUUUUAAAAAAAAAUAAGAUUCUGGUCCCAGCCCAGUGUCCCCAGGCUGAGUGCGGAAGAGGAGCCAACAGAGGAUUGAGCAUCA
B8: chr17:56552419:56552420:-_ENSMUSG00000013236_ENSMUST00000086828|mus_mus|mus_mus_mus_hu_False|1_98 (ssRNA)
RNA: B3 RNA with A138C, G139A, C143G
B9: chr8:74858975:74858976:-_ENSG00000154582_ENST00000284811|hu_hu|FALSE|FALSE (ssRNA)
RNA: GGGAGUUCUACAGUCCGACGAUCAACCUUGUACGUAAAAUACAUGCAUACUUUCGAUAGCACAUGUGAAGGUAUCUCUCUAAAAUUGACCUCAUUGGUUUCGUUCUCAGCAAACUGACCUGGGCCACUCAACAUGGCUUUUAUCAACAGAGGAUUGAGCAUCA
B10: chr11:100882373:100882374:+_ENSMUSG00000019302_ENSMUST00000044721|mus_mus|mus_mus_mus_hu_True|38_68 (ssRNA)
RNA: GGGAGUUCUACAGUCCGACGAUCUUCCUGGUUUGUGUUGAUUUCCUUCAGUUCAUUUUCAAUCUUCUCGAAAUUGGCCUCUAAGUCAAUCAUGUCCCGAGGGAAGGGAACCUCUGGGUUUUCACCGGUGUCCAUAAUCGGAAUCAACAGAGGAUUGAGCAUCA
B11: chr17:56552419:56552420:-_ENSMUSG00000013236_ENSMUST00000086828|mus_mus|mus_mus_mus_hu_False|58_58 (ssRNA)
RNA: B3 RNA with A38U, A39U, G77C, G79C, U81A
B12: chr17:56552419:56552420:-_ENSMUSG00000013236_ENSMUST00000086828|mus_mus|mus_mus_mus_hu_False|58_98 (ssRNA)
RNA: B3 RNA with G77C, G79C, U81A
B13: chr16:14299702:14299703:-_ENSMUSG00000022677_ENSMUST00000023357|mus_mus|motif|central (ssRNA)
RNA: GGGAGUUCUACAGUCCGACGAUCCUCAAUUCAGAGUCCCUCUCCCCAAAUGACUCUAGCUUGUAUCAAGUUGAUAUAAAACGGGCCAGGGCAGGCAAUAAUAAUUCAGGUAUUUUUUAAAAAAUCAAACUUCAUAUAAAUUAACAACAGAGGAUUGAGCAUCA
B14: 105548853_105553245_153_3pUTR_ENSMUSG00000068798_ENSMUST00000090678|mouse|control|control (ssRNA)
RNA: GGGAGUUCUACAGUCCGACGAUCAUUUUUCAACAAAAAUCCCCUGAACAAACUGAACUGUCAGAGCAGACUUCCCCACGCCUCCUGAACCAAGGACUACUAGCUUGUACUCACGCAUGAUGCGCUCUGUUUAAAUAUUGACAACAACAGAGGAUUGAGCAUCA
B15: chr2:4828950:4828951:+_ENSMUSG00000026662_ENSMUST00000115019|mus_mus|motif|central (ssRNA)
RNA: GGGAGUUCUACAGUCCGACGAUCAAAAUCUAGUCUCCCCCAAUAAAUUGUAUUUUAGGCAAAAUCCUCCCAAAUGCUUCGGAAAUAAUACUAAAAAGGGCAUCUGAUUAUACAAGAGCAAUUAAAAAAAUUAAAUAUUUAUUUCAACAGAGGAUUGAGCAUCA
B16: chr16:14299702:14299703:-_ENSMUSG00000022677_ENSMUST00000023357|mus_mus|FALSE|FALSE (ssRNA)
RNA: B13 RNA with G82U, G83A
B17: 75889693_75893847_892_3pUTR_ENSG00000185009_ENST00000355264|human|control|control (ssRNA)
RNA: GGGAGUUCUACAGUCCGACGAUCCAGAUAGUUUAAUGCAAGCAUCAAUGACCCCCUGAAUUUCUGCAAAGACUGUAGAUCCUGAUUUAUCUAUAAUUGCGUCUAUUUCUUCAACAACAUCAAAAUAGGCUUCAUUGUUUGUGUCAACAGAGGAUUGAGCAUCA
B18: chr10:112362630:112362631:-_ENSMUSG00000074748_ENSMUST00000099276|mus_mus|motif|central (ssRNA)
RNA: GGGAGUUCUACAGUCCGACGAUCGGAUUACUUAUUAAAAAAUAAGAAUCUCCAAAACAAAGGACAGUGGUGAAUUUCAAACGGCCCUCCCCCAAUGAUCCCAGCAUGCGAUAAUGCCAGGUAGUGGCCCCUGGGCAUGCGAUGCAACAGAGGAUUGAGCAUCA
B19: chr2:4828950:4828951:+_ENSMUSG00000026662_ENSMUST00000115019|mus_mus|FALSE|FALSE (ssRNA)
RNA: B15 RNA with G80U, G81A

Target: T1, UNK ZnF1-3
Experiment: nsRBNS (natural sequence RNA bind-n-seq); RBNS binding buffer (assumed for nsRBNS): 25 mM Tris pH 7.5, 150 mM KCl, 3 mM MgCl2, 0.01% Triton X-100, 500 ug/ml BSA, 20 U/ml SUPERase-In, 4 C; UNK is unkempt and MSI1 is Musashi-1; names of the RNAs are library labels; protein concentration not given here; high values mean tight binding

Binder	binding signal
B1	0.637 enrichment R
B2	0.571 enrichment R
B3	4.54 enrichment R
B4	3.32 enrichment R
B5	1.44 enrichment R
B6	5.52 enrichment R
B7	6.71 enrichment R
B8	5.8 enrichment R
B9	0.5 enrichment R
B10	0.443 enrichment R
B11	3.59 enrichment R
B12	8.92 enrichment R
B13	3.78 enrichment R
B14	1.18 enrichment R
B15	14.3 enrichment R
B16	3.28 enrichment R
B17	0.939 enrichment R
B18	0.719 enrichment R
B19	4.12 enrichment R

Source: publication PMC12136788
